Bm FixLJ act: activators of Burkholderia fixLJ two-component system, primary screen, B. multivorans, GFP reporter; B. multivorans fixK-promoter GFP reporter, 18 h; hits give high values; z-score (no concentration beside the values); hit rate 0.3% among 29,000; AID 1918990, 2023;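 active = replicate mean overnight rise in green fluorescent reporter signal, 3 or more SD over negative controls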
* marks the source's active call; other numbers are inactive results. This is one part of a sample in which hits are shown more often than they occur.

SMILES	Bm FixLJ act
CCC(NC(C)C)C(O)c1ccc(O)c(O)c1 (centres undefined)	8.2*
CCOC(=O)COc1ccc(C2C(C(=O)OC)=C(C)NC3=C2C(=O)c2ccccc23)cc1Cl (centres undefined)	4.1*
CCN(CC)CCCNC(=O)Cn1ncc2c3ccccc3n(Cc3ccccc3)c2c1=O	-2
CC(=O)c1cccc(NC(=O)Cn2cnc3c2c(=O)n(C)c(=O)n3C)c1	-2.5
COc1ccc(C(=O)c2oc3ccccc3c2NC(=O)c2ccc(F)cc2)cc1	-0.26
O=C(O)c1ccc(-c2nccn2CCCn2nccc2C2CC2)cc1	-1.2
CCCN(C(=O)c1cc(CN2CCOCC2)on1)C1CCCC1	-1.7
Cc1ccc(CSc2oc(-c3ccco3)nc2S(=O)(=O)c2ccc(C)cc2)cc1	-0.02
Cc1ccc2ncccc2c1CN1CCC2(CC1)CN(CC(N)=O)CCO2	0.3
COc1ccc(Nc2cc(C(=O)NCCCN(C)C3CCCCC3)c3ccccc3n2)cc1	-1.1
COc1ccccc1C(=O)Nc1c(C(=O)c2ccccc2)oc2ccccc12	3.7*
CN1C(=O)CC(C(=O)NCCc2nc(-c3cccnc3)n[nH]2)c2ccccc21 (centres undefined)	-1.1

High-throughput results as filed in PubChem BioAssay.
